Experimental data: PubChem BioAssay (EPA / NIEHS)
Results filed as inconclusive are left out. Calls of active or inactive are those of the source. Rule for the calls, unless noted: active = hit-call score of the fitted dose curve at least 0.9, where 1 is the maximum; inactive = score below 0.9.

Assays:
[1] = target: Paired box protein Pax-6 (Homo sapiens) (UniProt P26367); assay: ATG_Pax6_CIS: Attagene CIS-FACTORIAL HepG2 Assay for human Paired Box 6 (PAX6) (AID 2282956); details: HepG2 CIS-FACTORIAL PAX6 reporter transcription, RNA readout; actives raise or lower the signal
Outline: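 HepG2 cells transiently transfected with multiplexed cis-promoter reporter units (endogenous TF activity) were dosed for 24 h. Reporter mRNA was quantified by RT-PCR, 6-FAM labeling, HpaI digestion and capillary electrophoresis; bidirectional fitting versus DMSO baseline.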

[2] = ATG_PXRE_CIS: Attagene CIS-FACTORIAL HepG2 Assay for human Pregnane X Receptor Element (PXRE) (AID 2282957); details: HepG2 Attagene CIS-FACTORIAL PXRE reporter, mRNA; actives raise or lower the signal
Outline: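 Transfect HepG2 with MRTUs (cis promoter elements); dose chemical, incubate 24 h; isolate RNA, RT with oligo(dT), PCR, 6-FAM label, HpaI cut, CE. Gain/loss fit vs DMSO.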

[3] = ATG_PPRE_CIS: Attagene CIS-FACTORIAL HepG2 Assay for human Peroxisome Proliferator-activated Response Element (PPRE) (AID 2282958); details: HepG2 PPRE cis-element reporter, Attagene transcription factor profiling; actives raise or lower the signal
Outline: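 Multiplexed reporter transcription units under cis-regulatory promoters were transfected into HepG2 cells to capture endogenous factor activity. A 24 h incubation preceded RNA isolation and fluorescent RT-PCR fragment analysis.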

[4] = ATG_Sox_CIS: Attagene CIS-FACTORIAL HepG2 Assay for human SRY-box transcription factor (SOX) (AID 2282960); details: HepG2 Attagene cis-factorial SOX reporter, mRNA; actives raise or lower the signal
Outline: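 After 24 h of chemical treatment, transfected HepG2 reporter cells are lysed for total RNA. Transcript levels come from RT-PCR with labelled primer extension and capillary electrophoresis, analysed bidirectionally versus DMSO.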

[5] = target: Transcription factor Sp1 (Homo sapiens) (UniProt P08047); assay: ATG_Sp1_CIS: Attagene CIS-FACTORIAL HepG2 Assay for human Specificity Protein 1 (Sp1) (AID 2282961); details: HepG2 Sp1 cis-reporter transcription, actives raise or lower the signal
Outline: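 Sp1-driven reporter mRNA, read as capillary electrophoresis fluorescence after RT-PCR, in transiently transfected HepG2 cells dosed for 24 h; signal change in either direction relative to DMSO.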

[6] = target: Signal transducer and activator of transcription 3 (Homo sapiens) (UniProt P40763); assay: ATG_STAT3_CIS: Attagene CIS-FACTORIAL HepG2 Assay for human Signal Transducer and Activator of Transcription 3 (STAT3) (AID 2282963); details: HepG2, Attagene cis-factorial STAT3 reporter transcription; actives raise or lower the signal
Outline: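 HepG2 cells transiently transfected with multiple cis-element-driven reporter units report endogenous transcription factor activity. After 24 h compound exposure, reporter mRNA is measured by RT-PCR, 6-FAM labelling, HpaI digestion and capillary electrophoresis. Fitted bidirectionally versus DMSO.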

[7] = ATG_TA_CIS: Attagene CIS-FACTORIAL HepG2 Assay for human TA Basal Promoter (AID 2282964); details: HepG2 Attagene CIS-factorial TA basal promoter reporter; actives raise or lower the signal
Outline: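 Cis-factorial format in HepG2: reporters report endogenous factors, not chimeric Gal4 fusions. After 24 h treatment, reporter transcripts were measured by RT-PCR-capillary electrophoresis fluorescence, analysed bidirectionally versus DMSO.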

[8] = ATG_TCF_b_cat_CIS: Attagene CIS-FACTORIAL HepG2 Assay for human T-Cell-Factor with beta-catenin (TCF/b-cat) (AID 2282965); details: HepG2 TCF/beta-catenin cis-reporter transcription, actives raise or lower the signal
Outline: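 HepG2 cells transiently transfected with cis-promoter-driven multiplexed reporter units; reporter mRNA measured 24 h after dosing by RT-PCR, FAM labelling, HpaI digestion and capillary electrophoresis. Bidirectional fitting relative to DMSO baseline.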

[9] = ATG_TAL_CIS: Attagene CIS-FACTORIAL HepG2 Assay for human TAL Basal Promoter (AID 2282966); details: HepG2 Attagene cis-factorial TAL promoter reporter; actives raise or lower the signal;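 note: background control endpoint measuring basal TAL promoter reporter mRNA not a specific factor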
Outline: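 Fluorescence of labelled reporter cDNA fragments, resolved by capillary electrophoresis, gave the readout. Human HepG2 liver cells carried transiently transfected cis-element reporter units and were treated for 24 hours; activity was fitted bidirectionally against DMSO.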

[10] = ATG_VDRE_CIS: Attagene CIS-FACTORIAL HepG2 Assay for human Vitamin D Receptor Element (VDRE) (AID 2282968); details: HepG2 VDRE cis-reporter transcription, actives raise or lower the signal
Outline: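 Transiently transfected HepG2 cells carrying cis-regulated reporter transcription units were exposed for 24 h. Reporter mRNA was measured by RT-PCR with fluorescent labelling and capillary electrophoresis, and fitted in both directions against DMSO.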

[11] = target: Estrogen receptor (Homo sapiens) (UniProt P03372); assay: ATG_ERa_TRANS: Attagene TRANS-FACTORIAL HepG2 Assay for human Estrogen Receptor alpha (ERa) (AID 2282970; active = hit-call score of the fitted dose curve at least 0.9, where 1 is the maximum); details: HepG2 Attagene TRANS ERa GAL4 reporter, mRNA
Outline: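 Human liver HepG2, transient transfection of multiple GAL4-UAS reporter units; TRANS format (exogenous NR-Gal4 chimera). 24 h dosing. Readout: reporter mRNA, RT-PCR, 6-FAM primer extension, HpaI digest, capillary electrophoresis. Positive direction vs DMSO.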

[12] = target: X-box-binding protein 1 (Homo sapiens) (UniProt P17861); assay: ATG_Xbp1_CIS: Attagene CIS-FACTORIAL HepG2 Assay for human X-box Binding Protein 1 (XBP1) (AID 2282972); details: HepG2 XBP1 cis-element reporter, Attagene multiplex; actives raise or lower the signal
Outline: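 HepG2 cells transiently transfected with cis-regulated multiple reporter transcription units; endogenous transcription factor activity measured 24 hours after chemical dosing. Reporter mRNA quantified by RT-PCR, 6-FAM primer extension, HpaI digestion and capillary electrophoresis; bidirectional fitting versus DMSO.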

[13] = ATG_M_19_TRANS: Attagene TRANS-FACTORIAL HepG2 Assay for M19 Transcription Factor (Internal Marker) (AID 2282974; active = hit-call score of the fitted dose curve at least 0.9, where 1 is the maximum); details: HepG2 Attagene TRANS-FACTORIAL M19 internal marker reporter
Outline: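 Measured here: internal-marker reporter transcript from HepG2 cells transfected with MRTUs, harvested at 24 h. cDNA PCR products were 6-FAM labelled by primer extension, cut with HpaI for 2 h at 37 C, and resolved by CE.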

[14] = ATG_GAL4_TRANS: Attagene TRANS-FACTORIAL HepG2 Assay for GAL4 (Internal Marker) (AID 2282976; active = hit-call score of the fitted dose curve at least 0.9, where 1 is the maximum); details: HepG2 Attagene TRANS GAL4 internal marker reporter
Outline: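 First, HepG2 cells were transfected with reporter units under GAL4-UAS control. Next, they were treated with chemical for 24 h. Finally, RNA was reverse-transcribed, PCR-amplified, FAM-labelled and resolved by capillary electrophoresis, with induction scored against DMSO.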

[15] = ATG_RORE_CIS: Attagene CIS-FACTORIAL HepG2 Assay for human RAR-related Orphan Receptor Element (RORE) (AID 2282959); details: HepG2 Attagene cis-factorial RORE reporter, mRNA; actives raise or lower the signal
Outline: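 Fluorescence intensity of reporter-specific cDNA fragments, separated by capillary electrophoresis, gives the signal. Source: HepG2 liver cells transiently transfected with cis-element reporters and exposed 24 h; DMSO-normalized bidirectional fit.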

[16] = ATG_SREBP_CIS: Attagene CIS-FACTORIAL HepG2 Assay for human Sterol Regulatory Element Binding (SREBP) (AID 2282962); details: HepG2 Attagene cis-factorial SREBP reporter, mRNA; actives raise or lower the signal
Outline: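 HepG2 cells transiently transfected with multiplexed cis-element reporter units report endogenous transcription factor activity. After 24 h of chemical exposure, reporter mRNA was quantified by RT-PCR, 6-FAM labelling, HpaI digestion and capillary electrophoresis; bidirectional fits used DMSO as baseline.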

[17] = ATG_TGFb_CIS: Attagene CIS-FACTORIAL HepG2 Assay for human Transforming Growth Factor (TGF) (AID 2282967); details: HepG2 Attagene CIS TGFb reporter, mRNA transcription; actives raise or lower the signal
Outline: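 Multiplexed cis-reporter HepG2 system, 24 h treatment; mRNA induction read by fluorescence after RT-PCR and CE; DMSO negative control, bidirectional curve fitting.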

[18] = target: Nuclear receptor subfamily 1 group I member 3 (Homo sapiens) (UniProt Q14994); assay: ATG_CAR_TRANS: Attagene TRANS-FACTORIAL HepG2 Assay for human Constitutive Androstane Receptor (CAR) (AID 2282969; active = hit-call score of the fitted dose curve at least 0.9, where 1 is the maximum;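 note: activators raise reporter mRNA above DMSO so AC50 marks induction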); details: HepG2 Attagene TRANS-FACTORIAL CAR reporter
Outline: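 HepG2 cells transiently transfected with GAL4-UAS reporter units; TRANS format reads activity of exogenous chimeric NR-Gal4 protein. After 24 h dosing, reporter mRNA quantified by RT-PCR, 6-FAM labelling and capillary electrophoresis; gain of signal fitted against DMSO.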

[19] = target: Steroid hormone receptor ERR1 (Homo sapiens) (UniProt P11474); assay: ATG_ERRa_TRANS: Attagene TRANS-FACTORIAL HepG2 Assay for human Estrogen-Related Receptor alpha (ERRa) (AID 2282971; active = hit-call score of the fitted dose curve at least 0.9, where 1 is the maximum); details: HepG2 Attagene TRANS reporter, ERRa transactivation
Outline: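 Reporter transcript induction was quantified by RT-PCR and capillary electrophoresis of FAM-labelled, HpaI-cut products after 24 h treatment of HepG2 cells carrying transiently transfected GAL4-UAS reporter units and an exogenous ERRa-Gal4 fusion; activity scored as increase over DMSO.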

Measured: AC50

Sequence of Nuclear receptor subfamily 1 group I member 3 (Homo sapiens) (Q14994 whole entry, looked up, the tested form may be a part): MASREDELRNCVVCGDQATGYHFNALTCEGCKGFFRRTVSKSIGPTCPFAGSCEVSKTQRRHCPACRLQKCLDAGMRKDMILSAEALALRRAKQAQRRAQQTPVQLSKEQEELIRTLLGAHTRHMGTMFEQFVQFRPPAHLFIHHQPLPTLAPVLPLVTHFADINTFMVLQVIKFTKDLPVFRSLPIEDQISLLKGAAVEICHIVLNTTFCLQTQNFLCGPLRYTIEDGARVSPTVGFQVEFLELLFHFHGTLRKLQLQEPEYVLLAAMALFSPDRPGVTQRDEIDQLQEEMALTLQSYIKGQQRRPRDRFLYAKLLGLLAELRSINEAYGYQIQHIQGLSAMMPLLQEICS
Sequence of X-box-binding protein 1 (Homo sapiens) (P17861 whole entry, looked up): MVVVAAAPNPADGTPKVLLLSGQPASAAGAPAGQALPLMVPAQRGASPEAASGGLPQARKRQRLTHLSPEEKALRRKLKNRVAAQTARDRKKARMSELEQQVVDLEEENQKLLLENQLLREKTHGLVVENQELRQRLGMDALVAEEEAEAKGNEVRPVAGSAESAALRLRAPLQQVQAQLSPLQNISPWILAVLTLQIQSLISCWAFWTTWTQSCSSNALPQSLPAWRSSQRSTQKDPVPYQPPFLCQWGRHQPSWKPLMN
Sequence of Signal transducer and activator of transcription 3 (Homo sapiens) (P40763 whole entry, looked up): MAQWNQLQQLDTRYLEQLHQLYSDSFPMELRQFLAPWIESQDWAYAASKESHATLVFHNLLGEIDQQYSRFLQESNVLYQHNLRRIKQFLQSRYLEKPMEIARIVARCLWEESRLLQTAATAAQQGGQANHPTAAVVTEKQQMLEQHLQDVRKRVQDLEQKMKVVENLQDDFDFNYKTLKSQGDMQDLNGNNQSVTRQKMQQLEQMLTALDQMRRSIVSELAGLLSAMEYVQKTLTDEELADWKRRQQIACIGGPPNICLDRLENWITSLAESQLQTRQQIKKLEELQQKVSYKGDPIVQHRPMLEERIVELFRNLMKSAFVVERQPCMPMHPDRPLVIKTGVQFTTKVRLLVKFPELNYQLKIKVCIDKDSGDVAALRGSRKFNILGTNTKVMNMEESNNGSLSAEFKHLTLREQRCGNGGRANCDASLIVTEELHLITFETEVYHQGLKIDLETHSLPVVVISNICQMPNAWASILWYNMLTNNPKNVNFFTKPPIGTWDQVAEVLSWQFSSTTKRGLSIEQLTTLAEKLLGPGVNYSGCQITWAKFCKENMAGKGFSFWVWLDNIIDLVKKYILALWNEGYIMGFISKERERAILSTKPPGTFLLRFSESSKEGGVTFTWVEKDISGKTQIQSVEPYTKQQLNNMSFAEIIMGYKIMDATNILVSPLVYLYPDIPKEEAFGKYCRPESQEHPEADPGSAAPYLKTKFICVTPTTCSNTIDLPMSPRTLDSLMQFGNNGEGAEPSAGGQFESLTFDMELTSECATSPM
Sequence of Paired box protein Pax-6 (Homo sapiens) (P26367 whole entry, looked up): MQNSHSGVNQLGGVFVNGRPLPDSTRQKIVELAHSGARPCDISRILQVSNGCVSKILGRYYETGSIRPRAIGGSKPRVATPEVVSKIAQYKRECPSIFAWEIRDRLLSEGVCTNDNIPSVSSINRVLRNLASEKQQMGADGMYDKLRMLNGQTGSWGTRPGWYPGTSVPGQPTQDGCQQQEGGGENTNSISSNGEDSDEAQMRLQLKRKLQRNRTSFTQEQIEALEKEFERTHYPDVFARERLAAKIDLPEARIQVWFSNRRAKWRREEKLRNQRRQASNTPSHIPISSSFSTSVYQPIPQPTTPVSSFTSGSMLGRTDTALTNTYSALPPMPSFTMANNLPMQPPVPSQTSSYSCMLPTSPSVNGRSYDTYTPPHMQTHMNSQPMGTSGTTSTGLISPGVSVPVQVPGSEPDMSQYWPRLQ
Sequence of Estrogen receptor (Homo sapiens) (P03372 whole entry, looked up, the tested form may be a part): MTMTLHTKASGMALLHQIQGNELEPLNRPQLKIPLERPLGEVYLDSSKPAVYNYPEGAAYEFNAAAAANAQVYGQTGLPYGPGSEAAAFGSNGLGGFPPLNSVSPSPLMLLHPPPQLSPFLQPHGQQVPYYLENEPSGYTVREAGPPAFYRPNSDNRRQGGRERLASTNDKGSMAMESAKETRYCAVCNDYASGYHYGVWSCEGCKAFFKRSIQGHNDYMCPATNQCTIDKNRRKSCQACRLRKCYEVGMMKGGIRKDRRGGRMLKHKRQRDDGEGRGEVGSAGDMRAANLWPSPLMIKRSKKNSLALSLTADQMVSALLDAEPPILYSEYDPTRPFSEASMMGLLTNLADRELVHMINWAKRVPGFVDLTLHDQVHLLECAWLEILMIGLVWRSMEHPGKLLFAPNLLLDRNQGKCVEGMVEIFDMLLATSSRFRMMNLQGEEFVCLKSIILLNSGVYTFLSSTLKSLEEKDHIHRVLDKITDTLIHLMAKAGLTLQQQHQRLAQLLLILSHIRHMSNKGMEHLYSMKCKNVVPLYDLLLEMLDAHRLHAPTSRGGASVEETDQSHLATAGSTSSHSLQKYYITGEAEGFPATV
Sequence of Transcription factor Sp1 (Homo sapiens) (P08047 whole entry, looked up): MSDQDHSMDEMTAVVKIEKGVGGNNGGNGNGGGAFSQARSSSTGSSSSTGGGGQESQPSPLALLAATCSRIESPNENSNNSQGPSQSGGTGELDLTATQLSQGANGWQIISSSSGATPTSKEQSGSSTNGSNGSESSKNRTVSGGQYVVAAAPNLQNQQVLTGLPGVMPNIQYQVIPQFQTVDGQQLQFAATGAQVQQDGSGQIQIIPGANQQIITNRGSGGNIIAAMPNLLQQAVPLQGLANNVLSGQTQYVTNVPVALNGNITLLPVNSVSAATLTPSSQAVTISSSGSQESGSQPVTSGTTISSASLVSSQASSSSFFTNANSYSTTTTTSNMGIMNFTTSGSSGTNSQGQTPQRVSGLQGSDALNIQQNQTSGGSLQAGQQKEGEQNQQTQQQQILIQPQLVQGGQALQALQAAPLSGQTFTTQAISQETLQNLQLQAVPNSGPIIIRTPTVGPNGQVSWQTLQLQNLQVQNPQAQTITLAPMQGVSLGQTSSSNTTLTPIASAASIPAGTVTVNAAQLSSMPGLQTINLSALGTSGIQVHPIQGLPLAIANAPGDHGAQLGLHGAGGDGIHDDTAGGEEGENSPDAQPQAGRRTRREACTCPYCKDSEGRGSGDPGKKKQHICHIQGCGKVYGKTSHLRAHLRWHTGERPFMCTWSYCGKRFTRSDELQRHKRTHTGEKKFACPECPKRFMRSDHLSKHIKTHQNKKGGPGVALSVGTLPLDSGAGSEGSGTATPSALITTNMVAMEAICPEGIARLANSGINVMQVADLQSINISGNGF
Sequence of Steroid hormone receptor ERR1 (Homo sapiens) (P11474 whole entry, looked up, the tested form may be a part): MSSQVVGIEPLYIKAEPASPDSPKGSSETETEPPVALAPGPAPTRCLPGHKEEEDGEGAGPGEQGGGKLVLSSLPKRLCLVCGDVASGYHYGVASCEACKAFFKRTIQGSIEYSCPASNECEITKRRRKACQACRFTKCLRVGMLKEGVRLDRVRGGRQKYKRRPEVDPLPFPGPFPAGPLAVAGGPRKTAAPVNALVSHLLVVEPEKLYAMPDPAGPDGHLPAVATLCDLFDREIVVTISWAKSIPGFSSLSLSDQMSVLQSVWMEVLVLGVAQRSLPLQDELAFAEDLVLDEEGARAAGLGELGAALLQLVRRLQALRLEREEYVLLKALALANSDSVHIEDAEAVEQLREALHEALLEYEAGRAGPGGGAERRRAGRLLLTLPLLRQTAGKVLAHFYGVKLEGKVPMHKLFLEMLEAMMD

CC/C=C\CCOC(=O)CCCCC
not listed: [15] | [16] | [17] | [18] | [19]
inactive: all other assays above

CC=CC(=O)N(CC)c1ccccc1C
active: [2] 11.1 µM | [10] 15.5 µM
not listed: [3] | [13] | [14]
inactive: all other assays above

C=C1[C@H]2CC[C@@H]3[C@H]2C(C)(C)CCC[C@]13C
active: [2] 5.34 µM | [11] 18.9 µM
not listed: [10] | [14] | [15] | [19]
inactive: all other assays above

C=C(C)c1cccc(C(C)(C)N=C=O)c1
active: [2] 0.0919 µM | [10] 0.377 µM
not listed: [3] | [11] | [14] | [19]
inactive: all other assays above

Cc1cc(=O)n(-c2ccccc2)n1C
not listed: [3] | [14] | [18] | [19]
inactive: all other assays above

FC(F)(F)C(=NOCC1OCCO1)c1ccc(Cl)cc1
active: [2] 12.1 µM | [3] 130 µM
not listed: [5] | [14] | [15] | [19]
inactive: all other assays above

COc1c2ccoc2cc2oc(=O)ccc12
active: [2] 26.9 µM
not listed: [3] | [13] | [14] | [18] | [19]
inactive: all other assays above

OCCc1ccncc1
not listed: [3] | [13] | [18]
inactive: all other assays above

CCO[Si](CCCN=C=O)(OCC)OCC
active: [2] 13.9 µM
not listed: [3] | [11] | [19]
inactive: all other assays above
